Laboratory results taken from the supplement of paper PMC10646978.
± gives the standard deviation.

Tests used:
Conditions in all cases: modulator concentration 10 µM
[1] = test system: RAW-Dual (murine macrophage reporter line); experiment: NF-kB reporter (SEAP) activity fold change vs agonist alone; higher = enhanced NF-kB activity
Method in brief: (§1)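 In 384-well plates holding 50 000 RAW-Dual murine macrophage reporter cells per well, compound at 10 μM final was pre-incubated for 1 hour at 37 °C, after which a PRR agonist was added overnight. Supernatant SEAP read with QUANTI-Blue at 620 nm absorbance reported NF-κB, and Lucia luciferase read with QUANTI-Luc luminescence reported IRF. Fold change values come from dividing each reporter signal by the mean of agonist-only control wells on the same plate, averaged over replicate plates with propagated errors.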

[2] = test system: RAW-Dual (murine macrophage reporter line); experiment: IRF reporter (Lucia luciferase) activity fold change vs agonist alone; higher = enhanced IRF activity
Method in brief: as §1

[3] = test system: RAW-Dual (murine macrophage reporter line); experiment: viability score (confluency relative to resting cells, overnight) (fraction); higher = more viable, active = viable (0.7 or more)
Method in brief: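 In 384-well plates, RAW-Dual macrophages received compound at a final 10 μM overnight. Two confluency masks were then made with IncuCyte software from IncuCyte images of all imaged wells. The viability score is defined as confluency relative to resting cells. Passing the cutoff required both masks to lie above 70% of resting cells.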

[4] = agonist: CpG ODN 1826 0.5 ug/mL

## NC(CO)(CO)CO.O=C(c1ccccc1)c1ccc2n1CCC2C(=O)O (stereo unspecified)
[1]; [4]
  NF-kB reporter: 0.916 ± 0.18
[1]; agonist: LPS 0.1 ug/mL
  NF-kB reporter: 1.05 ± 0.087
[1]; agonist: MPLA […]
  NF-kB reporter: 0.977 ± 0.14
[2]; agonist: 3'3'-cGAMP 10 ug/mL
  IRF reporter: 0.933 ± 0.032
[2]; agonist: LPS 0.1 ug/mL
  IRF reporter: 1.07 ± 0.2
[2]; agonist: MPLA […]
  IRF reporter: 1.15 ± 0.19
[3]
  viability score: 1.01 (active)

## CCOC(=O)[C@@H](N)Cc1ccc(-c2cc(O[C@H](c3ccc(Cl)cc3-n3ccc(C)n3)C(F)(F)F)nc(N)n2)cc1.O=C(O)CNC(=O)c1ccccc1
[1]; [4]
  NF-kB reporter: 0.504 ± 0.06
[1]; agonist: LPS 0.1 ug/mL
  NF-kB reporter: 0.512 ± 0.053
[1]; agonist: MPLA […]
  NF-kB reporter: 0.937 ± 0.11
[2]; agonist: 3'3'-cGAMP 10 ug/mL
  IRF reporter: 0.734 ± 0.043
[2]; agonist: LPS 0.1 ug/mL
  IRF reporter: 0.787 ± 0.026
[2]; agonist: MPLA […]
  IRF reporter: 3.54 ± 0.34
[3]
  viability score: 0.119 (inactive)

## CS(=O)(=O)O.Cc1ccc(NC(=O)c2ccc(CN3CCN(C)CC3)cc2)cc1Nc1nccc(-c2cccnc2)n1
[1]; [4]
  NF-kB reporter: 0.119 ± 0.03
[1]; agonist: LPS 0.1 ug/mL
  NF-kB reporter: 1.27 ± 0.28
[1]; agonist: MPLA […]
  NF-kB reporter: 1.89 ± 0.17
[2]; agonist: 3'3'-cGAMP 10 ug/mL
  IRF reporter: 0.201 ± 0.0064
[2]; agonist: LPS 0.1 ug/mL
  IRF reporter: 0.97 ± 0.18
[2]; agonist: MPLA […]
  IRF reporter: 1.75 ± 0.3
[3]
  viability score: 0.957 (active)

## O=C(CSc1nc(-c2ccccc2)c(-c2ccccc2)[nH]1)N1CCOCC1
[1]; [4]
  NF-kB reporter: 1.05 ± 0.32
[1]; agonist: LPS 0.1 ug/mL
  NF-kB reporter: 1.08 ± 0.16
[1]; agonist: MPLA […]
  NF-kB reporter: 1.05 ± 0.1
[2]; agonist: 3'3'-cGAMP 10 ug/mL
  IRF reporter: 0.897 ± 0.032
[2]; agonist: LPS 0.1 ug/mL
  IRF reporter: 1.28 ± 0.17
[2]; agonist: MPLA […]
  IRF reporter: 1.32 ± 0.17
[3]
  viability score: 0.996 (active)

## c1cnn(-c2ccc(N=Nc3ccc(-n4cccn4)cc3)cc2)c1
[1]; [4]
  NF-kB reporter: 0.939 ± 0.087
[1]; agonist: LPS 0.1 ug/mL
  NF-kB reporter: 1.05 ± 0.083
[1]; agonist: MPLA […]
  NF-kB reporter: 0.966 ± 0.082
[2]; agonist: 3'3'-cGAMP 10 ug/mL
  IRF reporter: 0.814 ± 0.037
[2]; agonist: LPS 0.1 ug/mL
  IRF reporter: 1.09 ± 0.1
[2]; agonist: MPLA […]
  IRF reporter: 1.02 ± 0.12
[3]
  viability score: 0.996 (active)

## CN(C)C(CNC(=O)NCc1ccc(Cl)cc1)c1ccc2c(c1)CCO2 (stereo unspecified)
[1]; [4]
  NF-kB reporter: 0.616 ± 0.1
[1]; agonist: LPS 0.1 ug/mL
  NF-kB reporter: 1.17 ± 0.091
[1]; agonist: MPLA […]
  NF-kB reporter: 0.937 ± 0.1
[2]; agonist: 3'3'-cGAMP 10 ug/mL
  IRF reporter: 0.854 ± 0.026
[2]; agonist: LPS 0.1 ug/mL
  IRF reporter: 1.2 ± 0.23
[2]; agonist: MPLA […]
  IRF reporter: 1.4 ± 0.14
[3]
  viability score: 1 (active)

## Clc1ccc(C=NNc2cc(N3CCCC3)nc(N3CCCC3)n2)c(Cl)c1
[1]; [4]
  NF-kB reporter: 0.988 ± 0.076
[1]; agonist: LPS 0.1 ug/mL
  NF-kB reporter: 0.983 ± 0.081
[1]; agonist: MPLA […]
  NF-kB reporter: 0.987 ± 0.1
[2]; agonist: 3'3'-cGAMP 10 ug/mL
  IRF reporter: 0.99 ± 0.062
[2]; agonist: LPS 0.1 ug/mL
  IRF reporter: 1.21 ± 0.15
[2]; agonist: MPLA […]
  IRF reporter: 1.31 ± 0.25
[3]
  viability score: 1.04 (active)

## CC(=O)N1CCC(C(=O)NC(Cn2nccn2)c2ccccc2)CC1 (stereo unspecified)
[1]; [4]
  NF-kB reporter: 0.87 ± 0.05
[1]; agonist: LPS 0.1 ug/mL
  NF-kB reporter: 1.06 ± 0.09
[1]; agonist: MPLA […]
  NF-kB reporter: 1.05 ± 0.082
[2]; agonist: 3'3'-cGAMP 10 ug/mL
  IRF reporter: 1.04 ± 0.051
[2]; agonist: LPS 0.1 ug/mL
  IRF reporter: 1.34 ± 0.25
[2]; agonist: MPLA […]
  IRF reporter: 1.56 ± 0.46
[3]
  viability score: 0.935 (active)

## CCOC(=O)c1cc(-c2ccccc2)sc1NC(=O)C(C)(C)C
[1]; [4]
  NF-kB reporter: 0.798 ± 0.068
[1]; agonist: LPS 0.1 ug/mL
  NF-kB reporter: 0.907 ± 0.055
[1]; agonist: MPLA […]
  NF-kB reporter: 1.2 ± 0.17
[2]; agonist: 3'3'-cGAMP 10 ug/mL
  IRF reporter: 0.945 ± 0.055
[2]; agonist: LPS 0.1 ug/mL
  IRF reporter: 1.3 ± 0.093
[2]; agonist: MPLA […]
  IRF reporter: 1.44 ± 0.17
[3]
  viability score: 1.02 (active)

## Oc1ccccc1C=NNc1nc(-c2ccccc2)cc(-c2ccccc2)n1
[1]; [4]
  NF-kB reporter: 0.769 ± 0.066
[1]; agonist: LPS 0.1 ug/mL
  NF-kB reporter: 1.02 ± 0.088
[1]; agonist: MPLA […]
  NF-kB reporter: 1.03 ± 0.12
[2]; agonist: 3'3'-cGAMP 10 ug/mL
  IRF reporter: 1.19 ± 0.12
[2]; agonist: LPS 0.1 ug/mL
  IRF reporter: 1.16 ± 0.16
[2]; agonist: MPLA […]
  IRF reporter: 1.26 ± 0.2
[3]
  viability score: 0.987 (active)

## CC(C)c1nc(CN(C)C(=O)N[C@@H](CCN2CCOCC2)C(=O)N[C@H](CC[C@H](Cc2ccccc2)NC(=O)OCc2cncs2)Cc2ccccc2)cs1
[1]; [4]
  NF-kB reporter: 1.29 ± 0.073
[1]; agonist: LPS 0.1 ug/mL
  NF-kB reporter: 0.959 ± 0.076
[1]; agonist: MPLA […]
  NF-kB reporter: 1.14 ± 0.036
[2]; agonist: 3'3'-cGAMP 10 ug/mL
  IRF reporter: 0.687 ± 0.032
[2]; agonist: LPS 0.1 ug/mL
  IRF reporter: 0.842 ± 0.11
[2]; agonist: MPLA […]
  IRF reporter: 0.839 ± 0.18
[3]
  viability score: 1 (active)

## CC1CC(=O)C2=C(C1)OC(N)=C(C#N)C2c1ccc(Br)cc1 (stereo unspecified)
[1]; [4]
  NF-kB reporter: 0.847 ± 0.088
[1]; agonist: LPS 0.1 ug/mL
  NF-kB reporter: 0.91 ± 0.17
[1]; agonist: MPLA […]
  NF-kB reporter: 1 ± 0.056
[2]; agonist: 3'3'-cGAMP 10 ug/mL
  IRF reporter: 0.782 ± 0.096
[2]; agonist: LPS 0.1 ug/mL
  IRF reporter: 0.904 ± 0.04
[2]; agonist: MPLA […]
  IRF reporter: 0.731 ± 0.12
[3]
  viability score: 0.994 (active)

## Cc1oncc1C(=O)NCCn1nc(C(F)(F)F)cc1C1CC1
[1]; [4]
  NF-kB reporter: 1.06 ± 0.096
[1]; agonist: LPS 0.1 ug/mL
  NF-kB reporter: 1.05 ± 0.081
[1]; agonist: MPLA […]
  NF-kB reporter: 0.991 ± 0.067
[2]; agonist: 3'3'-cGAMP 10 ug/mL
  IRF reporter: 0.972 ± 0.039
[2]; agonist: LPS 0.1 ug/mL
  IRF reporter: 0.978 ± 0.087
[2]; agonist: MPLA […]
  IRF reporter: 0.935 ± 0.21
[3]
  viability score: 1 (active)
